Source: PubChem BioAssay (NCATS)
A number with no mark means an inactive call. Results filed as inconclusive are left out. A call without a number means that no potency is given here. The source made the active and inactive calls. Calls come from the whole dose curve; as a rule, active = well fitted curve in the direction sought with a large enough effect; inconclusive = small, poorly fitted or top-dose-only effect, or another doubt; inactive = no such curve, though single readings can be large; an effect the other way counts as inactive or inconclusive. Numbered stars: 1 amine (or outer) side, 2 acyl side, 3 side chain; on linkers, the order of the positions; unused ones are H or OH. Square brackets hold non-standard residues; d marks the D form. Peptide text beside a SMILES is read from it. ξ: configuration not given here. X4 = O=C(C1CC2(c3ccc(O)cc3)c3ccccc3NC2N1[*:1])[*:2]; ξW = NC(Cc1c[nH]c2ccccc12)C(=O)O; ξY = NC(Cc1ccc(O)cc1)C(=O)O

What was measured:
[1] = tested on: Zika virus NS2B-NS3 protease (linked construct); assay: Primary screen NINDS Rhodamine qHTS for Zika virus inhibitors (AID 1347160); note: nearly all actives have a fitted effect of over 55% in size; note: potency is the fitted concentration of half-maximal effect
Outline: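 Enzyme (25 nM, linked NS2B-NS3) was preincubated 15 min with compound in 10 mM Tris-HCl pH 8.0, 0.01% Tween 20. Rhodamine110 substrate (1.5 microM) was then added and fluorescence read at start and after 15 min.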

[2] = OV-KATE Cancer Cell Toxicity qHTS against the NCATS CANVASS Library (AID 1347345); note: potency is the fitted concentration of half-maximal effect
Outline: (§1)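 Toxicity is measured over 72 h of compound exposure at 37 degrees C under 5% CO2. Each well holds 1000 cells, pre-incubated for 4 hours before dosing across an 11-point range. CellTiter-Glo luminescence gives viability.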

[3] = HPAF-II Cancer Cell Toxicity qHTS against the NCATS CANVASS Library (AID 1347346); note: nearly all actives have a fitted effect of over 55% in size; note: potency is the fitted concentration of half-maximal effect
Outline: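 Using 1000 HPAF-II cells per well, we titrated compounds over 11 concentrations for 72 h at 37 degrees C/5% CO2, with bortezomib as control. Cell survival was quantified by CellTiter-Glo luminescence.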

[4] = UWB1.289 Cancer Cell Toxicity qHTS against the NCATS CANVASS Library (AID 1347347); note: nearly all actives have a fitted effect of over 60% in size; note: potency is the fitted concentration of half-maximal effect
Outline: as §1

[5] = Panc-1005 Cancer Cell Toxicity qHTS against the NCATS CANVASS Library (AID 1347349); note: nearly all actives have a fitted effect of over 60% in size; note: potency is the fitted concentration of half-maximal effect
Outline: as §1

[6] = SW1088 Cancer Cell Toxicity qHTS against the NCATS CANVASS Library (AID 1347350); note: nearly all actives have a fitted effect of over 75% in size; note: potency is the fitted concentration of half-maximal effect
Outline: as §1

[7] = COV-362 Cancer Cell Toxicity qHTS against the NCATS CANVASS Library (AID 1347352); note: potency is the fitted concentration of half-maximal effect
Outline: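 Using an ATP-based luminescent reagent after three days of treatment, toxicity is scored across an eleven-concentration range in wells holding 1000 cells each.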

[8] = HEK293 18hr Apoptosis Induction qHTS against the NCATS CANVASS Library (AID 1347357); note: potency is the fitted concentration of half-maximal effect
Outline: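 HEK293 cells (500 per well, DMEM with 10% FBS) were treated with natural products, incubated 18 hours at 37 degrees C, then caspase-3/7 activity was read by Caspase-Glo luminescence after 15 min at room temperature.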

[9] = HEK293 24hr Apoptosis Induction qHTS against the NCATS CANVASS Library (AID 1347359); note: potency is the fitted concentration of half-maximal effect
Outline: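 Caspase-3/7 activation measured as luminescence from the DEVD-based Caspase-Glo reagent, 15 min at room temperature, following 24-hour compound treatment of HEK293 cells.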

[10] = HEK293 12hr Apoptosis Induction qHTS against the NCATS CANVASS Library (AID 1347361); note: potency is the fitted concentration of half-maximal effect
Outline: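 Read-out: Caspase-Glo 3/7 luminescence (DEVD substrate), 15 min RT. Preceded by 12 h compound exposure of HEK293, 500 cells/well, 11-pt qHTS titration; doxorubicin titration as control.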

[11] = target: Luciferin 4-monooxygenase (Photinus pyralis) (UniProt P08659); assay: Firefly luciferase counterscreen qHTS: Assay Interference Panel against the NCATS CANVASS Library (AID 1347363); note: series mostly up to about 57 µM
Luciferin 4-monooxygenase (Photinus pyralis), sequence (P08659 whole entry, looked up): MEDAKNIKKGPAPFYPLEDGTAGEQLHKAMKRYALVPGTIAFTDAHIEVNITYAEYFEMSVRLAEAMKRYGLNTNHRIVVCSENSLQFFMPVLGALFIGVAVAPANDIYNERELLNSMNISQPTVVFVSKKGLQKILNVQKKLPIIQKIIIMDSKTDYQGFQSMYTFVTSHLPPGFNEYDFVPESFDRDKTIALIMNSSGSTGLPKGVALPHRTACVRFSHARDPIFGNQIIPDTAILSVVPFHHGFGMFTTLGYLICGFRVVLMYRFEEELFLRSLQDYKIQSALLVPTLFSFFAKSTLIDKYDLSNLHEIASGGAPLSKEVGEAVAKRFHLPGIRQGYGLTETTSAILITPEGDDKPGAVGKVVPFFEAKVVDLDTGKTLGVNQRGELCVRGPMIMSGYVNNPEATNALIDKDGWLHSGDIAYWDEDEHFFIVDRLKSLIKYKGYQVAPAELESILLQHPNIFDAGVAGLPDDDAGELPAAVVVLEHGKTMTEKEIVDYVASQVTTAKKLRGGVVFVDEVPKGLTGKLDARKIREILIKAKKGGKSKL
Outline: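 Luminescence inhibition readout: compounds (11-point qHTS) sat 15 min at room temperature with substrate mix (0.013 mM luciferin and ATP), then firefly luciferase was added and signal read 5 min later.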

[12] = KB-3-1 Cancer Cell Toxicity qHTS against the NCATS CANVASS Library (AID 1347366); note: nearly all actives have a fitted effect of over 75% in size; note: potency is the fitted concentration of half-maximal effect
Outline: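 KB-3-1 cells (500 cells/well) in DMEM + 10% FBS were treated with compounds for 72 hr at 37C, 5% CO2. Viability was read as CellTiter-Glo luminescence after 10 minutes at room temperature.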

[13] = MCF7 Cancer Cell Toxicity qHTS against the NCATS CANVASS Library (AID 1347369); note: potency is the fitted concentration of half-maximal effect
Outline: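 MCF7, 500 cells/well; cpds 11-pt qHTS; 72 hr, 37C/5% CO2; CellTiterGlo ATP luminescence.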

[14] = qHTS for ATAD5 Antagonist screened against the NCATS CANVASS Library (AID 1347370); note: nearly all actives have a fitted effect of over 65% in size; note: potency is the fitted concentration of half-maximal effect
Outline: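 HEK293T-ATAD5 luc reporter, 2000 cells/well; 5hr attach; cpd + 10 uM 5-FUrd; 16hr 37C, 5% CO2. Readouts: CellTiter-Fluor fluorescence (1hr), then Amplite luciferase luminescence (30min RT).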

[15] = J3T Cancer Cell Toxicity qHTS against the NCATS CANVASS Library (AID 1347371); note: potency is the fitted concentration of half-maximal effect
Outline: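 ATP-based cytotoxicity in canine J3T cells: 72 hr exposure at 37C, 11-point titration, CellTiterGlo luminescent detection.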

[16] = target: Nuclear receptor subfamily 1 group I member 3 (Homo sapiens) (UniProt Q14994); assay: qHTS for Constitutive Androstane Receptor (CAR) Agonist screened against the NCATS CANVASS Library (AID 1347373);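 note: every well also contained 1.5 µM PK11195 alongside the test compound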
Nuclear receptor subfamily 1 group I member 3 (Homo sapiens), sequence (Q14994 whole entry, looked up): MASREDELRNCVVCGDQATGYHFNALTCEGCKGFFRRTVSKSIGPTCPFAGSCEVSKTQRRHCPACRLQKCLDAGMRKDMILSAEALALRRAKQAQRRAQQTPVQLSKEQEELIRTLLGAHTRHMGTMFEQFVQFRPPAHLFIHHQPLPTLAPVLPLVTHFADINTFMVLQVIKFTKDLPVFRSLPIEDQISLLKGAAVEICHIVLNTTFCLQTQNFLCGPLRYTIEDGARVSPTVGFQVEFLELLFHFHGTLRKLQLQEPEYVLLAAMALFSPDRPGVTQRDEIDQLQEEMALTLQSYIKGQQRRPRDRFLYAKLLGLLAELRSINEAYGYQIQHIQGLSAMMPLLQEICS
Outline: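 In an 11-point concentration series, compounds were incubated 24hr with HepG2 cells carrying hCAR and a CYP2B6-2.2kb reporter, with PK11195 at 1.5uM final. A CellTiter-Fluor viability read preceded the ONE-Glo luminescence read.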

[17] = 10-beta competent E. coli microbial cell viability qHTS against the NCATS CANVASS Library (AID 1347376); note: series mostly up to about 46 µM
Outline: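 Overnight 37C exposure of 10-beta E. coli (0.2 OD) to an 11-point concentration series; ATP-based luminescence after 20 min room-temperature reagent incubation; daunomycin as control.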

[18] = qHTS for Inflammasome Signaling Inhibitors: IL-1-beta AlphaLISA screen against the NCATS CANVASS Library (AID 1347379);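 note: human THP-1 cells primed with LPS then triggered with ATP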;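 for potency: secreted IL-1B measured as AlphaLISA emission at 615 nm; potency is the fitted concentration of half-maximal effect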
Outline: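 THP-1, 1 hr compound pre-incubation, then LPS 250 ng/mL + ATP 1.25 mM (final); 16 hr total with compound; IL-1B AlphaLISA, ex 680/em 615 nm; 11-point qHTS, up to 57.5 uM final.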

[19] = Inflammasome Signaling qHTS Counterscreen: IL-1-beta AlphaLISA counterscreen against the NCATS CANVASS Library (AID 1347381);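 note: cell-free check with purified IL-1β in medium and no THP-1 cells; series mostly up to about 57 µM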
Outline: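 Here, no cellular stimulation occurs; compounds in an 11-point series meet 4 pg purified IL-1-beta directly. Bead-based AlphaLISA detection follows (1 h acceptor/antibody, then 30 min donor, dark, room temperature), with excitation at 680 nm.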

[20] = Vero-766 cells viability qHTS against the NCATS CANVASS Library: Counterscreen for Zika virus inhibition assay (AID 1347394); note: nearly all actives have a fitted effect of over 60% in size; note: potency is the fitted concentration of half-maximal effect
Outline: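 Uninfected Vero 766 (African green monkey) cells, 1000/well, attached overnight, then exposed 72 h at 37C to compounds (11-point qHTS). Viability read by CellTiter-Glo luminescence; media-only wells served as 100% inhibition.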

Structure (SMILES)	Potency [1]	Potency [2]	Potency [3]	Potency [4]	Potency [5]	Potency [6]	Potency [7]	Potency [8]	Potency [9]	Potency [10]	Potency [11]	Potency [12]	Potency [13]	Potency [14]	Potency [15]	outcome [16]	outcome [17]	Potency [18]	outcome [19]	Potency [20]
CO[C@@H]1C[C@@H](C[C@H]2CC[C@H](C)[C@H]([C@@H](C)C(=O)O)O2)O[C@]2(O[C@](C)([C@H]3CC[C@@](C)([C@@H]4O[C@@H]([C@H]5O[C@](C)(O)[C@H](C)C[C@@H]5C)C[C@@H]4C)O3)C[C@H]2C)[C@@H]1C	11 µM (active)	4.72 µM (active)	9.43 µM (active)	3.34 µM (active)	3.75 µM (active)	0.0168 µM (active)	4.72 µM (active)	inactive	inactive	inactive	inactive	14.8 µM (active)	14.7 µM (active)	14.8 µM (active)	0.118 µM (active)	inactive	inactive	5.44 µM (active)	inactive	4.67 µM (active)
C=C[C@]1(C)CC[C@@H]([C@H](C)C(=O)OCC)O1	27.2 µM (active)	inactive	inactive	inactive	inactive	inactive	inactive	inactive	inactive	inactive	–	inactive	inactive	inactive	inactive	inactive	inactive	inactive	inactive	inactive
C/C=C/C=C/C1(O)C2C=C3C(=O)CC45C(=O)C(O)=C(C)C(=O)C4C1C1(C(=O)C(O)=C(C)C(=O)C351)C2C (stereo not given)	39.2 µM (active)	inactive	inactive	inactive	inactive	inactive	inactive	inactive	inactive	inactive	inactive	inactive	inactive	inactive	inactive	inactive	inactive	inactive	inactive	inactive
COc1cc(/C=C/C(=O)O)ccc1O	inactive	inactive	inactive	inactive	inactive	inactive	inactive	inactive	inactive	inactive	inactive	inactive	inactive	inactive	inactive	inactive	inactive	inactive	inactive	inactive
CC(O)/C=C/C1(O)C(C)(C)CC(O)CC1(C)O (stereo not given)	inactive	inactive	inactive	inactive	inactive	inactive	inactive	inactive	inactive	inactive	inactive	inactive	inactive	inactive	inactive	inactive	inactive	inactive	inactive	inactive
CC1=CC[C@@]2(C[C@@H]1O)[C@@H](C(=O)O)CC[C@H]2C(C)C	inactive	inactive	inactive	inactive	inactive	inactive	inactive	inactive	inactive	inactive	inactive	inactive	inactive	inactive	inactive	inactive	inactive	inactive	inactive	inactive
C=C(NC(=O)c1csc(-c2nc3c(cc2O)-c2nc(cs2)C(=O)NC(C(C)O)C(=O)N/C(=C(\C)O)c2nc(cs2)C(=O)NC2c4nc(cs4)C(=O)NC(COC(=O)c4c5c6c(cccc6n4O)COC(=O)[C@@H](OC4C[C@](C)(O)[C@H](N(C)C)[C@H](C)O4)C2OC5)c2nc-3cs2)n1)C(N)=O (stereo not given in full)	4.4 µM (active)	inactive	inactive	inactive	inactive	inactive	inactive	inactive	inactive	inactive	inactive	inactive	inactive	inactive	inactive	inactive	inactive	inactive	inactive	inactive
C=C1C[C@@]23C=CC(=O)[C@@](C)(CCC(=O)Nc4c(OC5O[C@H](CO)[C@@H](O)[C@H](O)[C@H]5O)ccc(C(=O)O)c4O)C2C[C@@H]1CC3 (stereo not given in full)	39.2 µM (active)	inactive	inactive	inactive	inactive	inactive	inactive	inactive	inactive	inactive	inactive	inactive	inactive	inactive	inactive	inactive	inactive	inactive	inactive	inactive
O=Cc1ccc2n1C[C@@]1(C[C@H](O)[C@@H](CO)O1)OC2	inactive	inactive	inactive	inactive	inactive	inactive	inactive	inactive	inactive	inactive	inactive	inactive	inactive	inactive	inactive	inactive	inactive	inactive	inactive	inactive
CC(=O)NC[C@@H]1O[C@H](CC/C=C(C)/C(C)=C/C=O)[C@H](C)C[C@H]1O	49.3 µM (active)	inactive	inactive	inactive	inactive	inactive	inactive	inactive	inactive	inactive	inactive	inactive	inactive	inactive	inactive	inactive	inactive	inactive	inactive	inactive
CCCCCCCCCCCCCCC[C@H](O)C[C@@H](O)C[C@@H](O)C[C@@H](O)C[C@@H](O)C[C@H]1CC=CC(=O)O1	44 µM (active)	2.11 µM (active)	4.21 µM (active)	2.11 µM (active)	1.88 µM (active)	1.49 µM (active)	3.34 µM (active)	16.6 µM (active)	26.4 µM (active)	9.35 µM (active)	inactive	9.35 µM (active)	7.39 µM (active)	26.3 µM (active)	3.72 µM (active)	inactive	inactive	3.06 µM (active)	inactive	5.24 µM (active)
CC[C@H](C)[C@H](NC(=O)C(Cc1ccc(O)cc1)NC(=O)C(Cc1c[nH]c2ccccc12)NC(=O)[C@H](C)N)C(=O)N1C(C(=O)NC(Cc2ccc(O)cc2)C(=O)O)CC2(c3ccc(O)cc3)c3ccccc3NC12 (stereo not given in full) (H-A[ξW][ξY]I[X4][ξY]-OH)	9.84 µM (active)	inactive	inactive	inactive	inactive	inactive	inactive	inactive	inactive	inactive	inactive	inactive	inactive	inactive	inactive	inactive	inactive	inactive	inactive	inactive
Cc1cc(O)cc2oc(C[C@H](C)O)cc(=O)c12	44 µM (active)	inactive	inactive	inactive	inactive	inactive	inactive	inactive	inactive	inactive	inactive	inactive	inactive	inactive	inactive	inactive	inactive	inactive	inactive	inactive
O=C(O)[C@@]12CO[C@@]3(O)C4CCN(CC[C@H]31)[C@H]4c1c2[nH]c2ccccc12	inactive	inactive	inactive	inactive	inactive	inactive	inactive	inactive	inactive	inactive	inactive	inactive	inactive	inactive	inactive	inactive	inactive	inactive	inactive	inactive
CC1(C)[C@H](Br)CC[C@]23C[C@]4(C)C(=O)CC12C[C@H]34	inactive	inactive	inactive	inactive	inactive	inactive	inactive	inactive	inactive	inactive	inactive	inactive	inactive	inactive	inactive	–	inactive	inactive	inactive	inactive
CN1CC[C@]2(c3cccc4c3N[C@@H]3N(C)CC[C@]43[C@@]34CCN(C)[C@@H]3Nc3c([C@]56CCN(C)[C@H]5Nc5ccccc56)cccc34)c3ccccc3N[C@H]12	inactive	8.38 µM (active)	8.41 µM (active)	4.72 µM (active)	6.68 µM (active)	18.8 µM (active)	5.94 µM (active)	inactive	inactive	inactive	inactive	4.69 µM (active)	2.34 µM (active)	9.33 µM (active)	2.64 µM (active)	inactive	–	24.3 µM (active)	–	20.9 µM (active)
COc1cc(O)c2c3c(c(O)cc(C)c13)C(=O)OC2	22 µM (active)	inactive	inactive	inactive	inactive	inactive	inactive	inactive	inactive	inactive	inactive	inactive	inactive	inactive	inactive	inactive	inactive	inactive	inactive	inactive
C[C@@H]1C[C@H]2C[C@]3(CCCCN3C)[C@@H]3C[C@H]2[C@H](C1)N(C)C3	inactive	inactive	inactive	inactive	inactive	inactive	inactive	inactive	inactive	inactive	inactive	inactive	inactive	inactive	inactive	inactive	inactive	inactive	inactive	inactive
COc1ccc(CCCc2cc(O)c(OC)c(O)c2)c(O)c1O	11 µM (active)	inactive	inactive	inactive	inactive	inactive	inactive	inactive	inactive	inactive	inactive	–	inactive	11.7 µM (active)	inactive	inactive	inactive	inactive	inactive	inactive
C1=C2CCCN[C@@H]2[C@@H]2CCN3CCCC[C@@H]3[C@H](C1)C2	inactive	inactive	inactive	inactive	inactive	inactive	inactive	inactive	inactive	inactive	inactive	inactive	inactive	inactive	inactive	inactive	inactive	inactive	inactive	inactive
